Assay [1] can be described thus: inhibitors of TNFa-induced NFkB p65 translocation, primary screen, imaging, HUVEC, MLSMR starter and 10KST1 sets (AID 438).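 Further: compound added about 3h40 before a 20 min TNFalpha stimulation.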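 On inhibition: signal is the nuclear over cytoplasmic p65 intensity ratio per well.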 To be noted: HUVEC TNFa-induced p65 nuclear translocation; cell count: measured here: nuclei count (cytotoxicity indicator), at 2.08 µM; inhibition: at 2 µM, stronger effect = higher value, 0% TNFa-plus-vehicle, 100% no-TNFa wells.
A short description of assay [2]: reduction of polyQ htt aggregates in cells – imaging, exon1htt(103Q)mCFP cells, high-content imaging, primary screen (AID 483;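 active means visual image review flags a hit and inhibition of aggregation exceeds 20%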;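 further: compound exposure lasted 3 days before fixation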;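 on nuclei count: percent of the per-plate median nuclei count of sample wells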). To be noted: exon1htt(103Q)mCFP cell line, aggregate imaging, at 2 µM; inhibition of aggregation: stronger effect = higher value; nuclei count: measured here: cell count, toxicity.
A short description of assay [3]: endothelial E-selectin expression blockers – imaging, HUVEC, immunofluorescence, MLSMR starter and 10KST1 sets, primary screen (AID 487;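 active means visually confirmed hit in the image check and inhibition above 20%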;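 on inhibition: signal is fraction of cell area covered by stained E-selectin grains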;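 on nuclei count: 100% = median nuclei count of all wells on the same plate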). The following applies: HUVEC TNFalpha-induced E-selectin immunofluorescence imaging, at 2 µM; inhibition: stronger effect = higher value; nuclei count: measured here: cell number, toxicity.
In assay [4] the target is Voltage-gated potassium channel subunit beta-2 (Rattus norvegicus) (UniProt P62483). As to the kind of experiment: inhibitors of rat Kvbeta2 reductase activity – biochemical, NADPH fluorescence, primary screen (AID 622;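 active means fluorescence slope higher than the sample average by over 3 SD, cut at about -0.22 in these data, passing the limit was not always enough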;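 further: slope of raw intensity against log time taken from 70 to 1610 s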). To be noted: recombinant KvBeta, 4-cyanobenzaldehyde reduction, at 10 µM, stronger effect = higher value.
Sequence of Voltage-gated potassium channel subunit beta-2 (Rattus norvegicus) (P62483 whole entry, looked up): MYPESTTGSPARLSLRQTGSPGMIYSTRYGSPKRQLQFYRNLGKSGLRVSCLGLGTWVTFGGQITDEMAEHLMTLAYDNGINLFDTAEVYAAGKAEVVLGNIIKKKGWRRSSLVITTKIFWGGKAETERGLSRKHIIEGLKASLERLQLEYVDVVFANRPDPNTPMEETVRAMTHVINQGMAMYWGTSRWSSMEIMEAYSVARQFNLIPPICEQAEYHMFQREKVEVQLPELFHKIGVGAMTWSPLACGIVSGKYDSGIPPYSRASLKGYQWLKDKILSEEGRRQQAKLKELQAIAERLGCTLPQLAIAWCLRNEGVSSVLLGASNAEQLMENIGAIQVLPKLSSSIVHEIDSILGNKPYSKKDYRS
Assay [5] has the same target. The assay can be described thus: enhancers of rat Kvbeta2 NADPH turnover – biochemical, NADPH fluorescence, primary screen (AID 623;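 active means NADPH fluorescence slope more negative than the mean of all samples by about 3 SD, 99.7% confidence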;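 further: fluorescence intensity change per second fitted from 20 to 320 s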). The following applies: Recombinant KvBeta, NADPH fluorescence decrease slope, 10 min; at 10 µM; stronger effect = lower value.
The target of assay [6] is Alpha-2C adrenergic receptor (Homo sapiens) (UniProt P18825). The assay can be described thus: compounds altering alpha2C-coupled GIRK flux – cell-based, HEK293 alpha2C/GIRK1/2, thallium flux, primary screen (AID 624;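 active means fluorescence slope after compound addition differing from the mean of all screened samples at 99.7% confidence, in either direction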;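 further: slope of fluorescence ratio to pre-addition baseline per second over 15 to 24 s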). The following applies: thallium flux BTC fluorescence, at 10 µM, actives lie on both sides.
Sequence of Alpha-2C adrenergic receptor (Homo sapiens) (P18825 whole entry, looked up): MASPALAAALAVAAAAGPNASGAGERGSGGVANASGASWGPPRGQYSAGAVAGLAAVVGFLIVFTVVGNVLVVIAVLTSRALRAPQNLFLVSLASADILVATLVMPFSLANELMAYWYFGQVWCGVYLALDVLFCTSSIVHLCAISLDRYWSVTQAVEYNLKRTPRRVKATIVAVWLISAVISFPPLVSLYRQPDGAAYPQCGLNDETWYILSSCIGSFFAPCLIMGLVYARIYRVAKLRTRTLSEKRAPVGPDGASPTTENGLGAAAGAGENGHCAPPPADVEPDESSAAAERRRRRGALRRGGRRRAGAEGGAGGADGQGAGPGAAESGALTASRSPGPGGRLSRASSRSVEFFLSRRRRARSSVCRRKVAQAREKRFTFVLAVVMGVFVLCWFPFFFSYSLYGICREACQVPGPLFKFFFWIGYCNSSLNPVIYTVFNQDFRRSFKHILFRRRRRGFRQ
A short description of assay [7]: blockers of RIG-like receptor reporter activation – cell-based, Sendai virus stimulus, luciferase, 10K MLSCN set, TLR/RLR signaling modifier project, primary screen (AID 602276;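 active means inhibition at or above 50% at 10 µM; inactive means inhibition below 50%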;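 further: firefly luciferase from ISG56 promoter only with Renilla not read in this screen; 0% = Sendai virus plus DMSO and 100% = medium plus DMSO without virus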). To be noted: HEK293 RL24 IRF3 luciferase reporter, at 10 µM, stronger effect = higher value.
Assay [8] can be described thus: TLR3 IRF3 reporter activation blockers – cell-based, poly I:C stimulus, luciferase, 10K MLSCN set, primary screen (AID 602277;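 active means inhibition of the reporter signal at or above 50%; inactive means inhibition below 50%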). The following applies: HEK293-TLR3 RL24 IRF3 luciferase reporter, at 10 µM, stronger effect = higher value.

Each structure is given as a SMILES string. Activity calls are given as the source filed them.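 How the source made its calls, unless noted: active means inhibition above 20% together with a positive visual image hit; inconclusive means visual image hit but inhibition not above 20%; inactive means no visual image hit.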

The inhibition is the drop in the measured response relative to a control, in per cent.

`CCN(CC(=O)O)S(=O)(=O)c1cc(Cl)ccc1Cl`: the cell count in assay [1] stood at 353. Moreover, the inhibition was 5.6% (inactive) in assay [1], -33.4% (inactive) in assay [3], -0.0466% (inactive) in assay [7] and -0.284% (inactive) in assay [8]. Moreover, in assay [2], the inhibition of aggregation was 10.8% (inactive). Also, the nuclei count in assay [2] was found to be 97.3%; in assay [3] it was 75.2%. For the same compound, in assay [4], the fluorescence slope was -0.416 (inactive). In assay [5], the NADPH fluorescence slope was -2.7e-05 (inactive). The slope in assay [6] is 0.00473 (inactive).

Turning to `CCC(C)NCC(O)COCc1ccc(Cl)cc1` (centres undefined), in assay [1], the cell count came out at 296. Also, the inhibition in assay [1] is -2% (inactive); in assay [3] it was -9.3% (inactive); in assay [7] it was 15.4% (inactive); in assay [8], 20.9% (inactive). The inhibition of aggregation in assay [2] is -4% (inactive). Moreover, the nuclei count in assay [2] was 98.9%; in assay [3] it was 86.6%. Further, the fluorescence slope in assay [4] is -0.484 (inactive). In addition, in assay [5], the NADPH fluorescence slope was -5.9e-06 (inactive). The slope in assay [6] is 0.00563 (inactive).

As to `NS(=O)(=O)c1ccc(CCNC(=O)CCC2COc3ccccc3O2)cc1` (centres undefined), in assay [1], the cell count came to 535. Also, the inhibition in assay [1] is -8.3% (inactive); in assay [3] it was -20.9% (inactive); in assay [7] it was 15.7% (inactive); in assay [8], 18.3% (inactive). The inhibition of aggregation in assay [2] was -5.3% (inactive). Further, the nuclei count in assay [2] was found to be 98.4%; in assay [3], 90.3%. The fluorescence slope in assay [4] was -0.564 (inactive). Besides, in assay [5], the NADPH fluorescence slope was 3.4e-06 (inactive). For the same compound, in assay [6], the slope was 0.00562 (inactive).

Take `CCOC(=O)c1[nH]c(C)c(C(=O)Nc2ccccc2C)c1C`: in assay [1], the cell count worked out at 619. For the same compound, the inhibition in assay [1] is 12.1% (inactive); in assay [3], -15.2% (inactive); in assay [7] it was 27.7% (inactive); in assay [8], 11.1% (inactive). For the same compound, the inhibition of aggregation in assay [2] was -101% (inactive). Further, the nuclei count was found to be 7.1% in assay [2] and 94.8% in assay [3]. Besides, the fluorescence slope in assay [4] was -0.603 (inactive). For the same compound, in assay [5], the NADPH fluorescence slope is -5.4e-05 (inactive). In assay [6], the slope was 0.00703 (inactive).

Regarding `C=Cn1c(N2CCOCC2)nc2c1c(=O)[nH]c(=O)n2C`, the cell count in assay [1] is 719. Moreover, the inhibition in assay [1] is 0.9% (inactive); in assay [3], 21.8% (inactive); in assay [7], 20% (inactive); in assay [8], 20.4% (inactive). Moreover, the inhibition of aggregation in assay [2] was -2.7% (inactive). Besides, the values for the nuclei count in assay [2] and in assay [3] were 62.9% and 115%, respectively. For the same compound, the fluorescence slope in assay [4] is -0.412 (inactive). Further, the NADPH fluorescence slope in assay [5] is -2.2e-05 (inactive). In addition, the slope in assay [6] was 0.00579 (inactive).

`Cc1c(C)c2ccc(OC3CCCCC3=O)cc2oc1=O` (centres undefined): the cell count in assay [1] turned out to be 573. The inhibition was -9.2% (inactive) in assay [1], 38.5% (inactive) in assay [3], -2.48% (inactive) in assay [7] and -14.3% (inactive) in assay [8]. The inhibition of aggregation in assay [2] was -0.8% (inactive). The nuclei count was determined as 120% in assay [2] and 134% in assay [3]. Moreover, in assay [4], the fluorescence slope was -0.175 (inactive). In addition, in assay [5], the NADPH fluorescence slope is -2e-05 (inactive). For the same compound, the slope in assay [6] is 0.0054 (inactive).

For the compound `CCn1c(CCC(=O)Nc2nc3c(s2)CCCC3)nc2cc(S(=O)(=O)N(C)C)ccc21`, in assay [1], the cell count was 288. For the same compound, the inhibition in assay [1] is 1.4% (inactive); in assay [3], -54.4% (inactive); in assay [7], 14.6% (inactive); in assay [8], 18.8% (inactive). Further, the inhibition of aggregation in assay [2] was -9% (inactive). The nuclei count in assay [2] was 103%; in assay [3], 123%. The fluorescence slope in assay [4] is -0.398 (inactive). In addition, the NADPH fluorescence slope in assay [5] is -3e-05 (inactive). Besides, in assay [6], the slope was 0.00627 (inactive).

Consider `COCCSc1nnc(NC(=O)CSCc2ccccc2)s1`, for which, in assay [1], the cell count is 524. Further, the inhibition is -14.6% (inactive) in assay [1], -31.2% (inactive) in assay [3], 19% (inactive) in assay [7] and 26.7% (inactive) in assay [8]. Moreover, in assay [2], the inhibition of aggregation is 3.8% (inactive). The nuclei count in assay [2] worked out at 112%; in assay [3], 89.4%. The fluorescence slope in assay [4] was -0.528 (inactive). In addition, in assay [5], the NADPH fluorescence slope was -3.2e-05 (inactive). Further, in assay [6], the slope is 0.00459 (inactive).

Turning to `CCOc1ccc(NC(=O)CCN2CCN(c3ccccc3)CC2)cc1`, the cell count in assay [1] was 696. Besides, the inhibition in assay [1] was -6.4% (inactive); in assay [3] it was -44.6% (inactive); in assay [7], 20.2% (inactive); in assay [8] it was 16.6% (inactive). In assay [2], the inhibition of aggregation was 8.3% (inactive). The nuclei count in assay [2] came to 101%; in assay [3] it was 105%. Besides, the fluorescence slope in assay [4] is -0.261 (inactive). Also, the NADPH fluorescence slope in assay [5] was -1.2e-05 (inactive). For the same compound, in assay [6], the slope is 0.00485 (inactive).

For `Cc1ccc2oc(=O)c3cnn(CC(=O)N4CCCCC4C)c3c2c1` (centres undefined), in assay [1], the cell count was 661. The inhibition in assay [1] was 3.9% (inactive); in assay [3], 3.2% (inactive); in assay [7], 3.36% (inactive); in assay [8] it was 23.4% (inactive). The inhibition of aggregation in assay [2] was -4% (inactive). Further, the nuclei count was 77.1% in assay [2] and 88.1% in assay [3]. For the same compound, in assay [4], the fluorescence slope was -0.518 (inactive). The NADPH fluorescence slope in assay [5] is -1.6e-05 (inactive). Further, in assay [6], the slope is 0.00597 (inactive).

Take `CCOc1ccccc1N1CCN(C(=O)c2ccncc2)CC1`: the cell count in assay [1] is 428. For the same compound, the inhibition in assay [1] is -1.5% (inactive); in assay [3], 11.7% (inactive); in assay [7], -5.17% (inactive); in assay [8], 15.5% (inactive). Besides, the inhibition of aggregation in assay [2] is 12.2% (inactive). Moreover, the nuclei count in assay [2] was 90.1%; in assay [3] it was 105%. For the same compound, the fluorescence slope in assay [4] was -0.421 (inactive). Moreover, the NADPH fluorescence slope in assay [5] was -0.000112 (inactive). Also, the slope in assay [6] was 0.00573 (inactive).

As for `CC(=O)Nc1ccc(NS(=O)(=O)c2ccc(Cl)c(C(=O)O)c2)cc1`, the cell count in assay [1] worked out at 688. For the same compound, the inhibition in assay [1] is -3.9% (inactive); in assay [3], -37.3% (inactive); in assay [7], -2.13% (inactive); in assay [8], 20.4% (inactive). Also, the inhibition of aggregation in assay [2] is 11.4% (inactive). The nuclei count was 124% in assay [2] and 128% in assay [3]. Also, the fluorescence slope in assay [4] was -0.42 (inactive). Moreover, the NADPH fluorescence slope in assay [5] was -3.1e-05 (inactive). Besides, the slope in assay [6] is 0.00403 (inactive).

As for `COc1cccc(C2CC(c3ccc(C)cc3)Nc3nc(N)nn32)c1` (centres undefined), the cell count in assay [1] was found to be 538. The inhibition was 2.3% (inactive) in assay [1], 28% (inactive) in assay [3], -7.82% (inactive) in assay [7] and 16.6% (inactive) in assay [8]. Besides, the inhibition of aggregation in assay [2] was 23.1% (inactive). The nuclei count in assay [2] amounted to 102%; in assay [3] it was 101%. In addition, the fluorescence slope in assay [4] was -0.564 (inactive). For the same compound, the NADPH fluorescence slope in assay [5] is 4e-05 (inactive). In addition, the slope in assay [6] was 0.0074 (inactive).

Take `O=C(OCC#CCSc1nnc(-c2ccncc2)o1)c1cccs1`: in assay [1], the cell count was found to be 513. The inhibition was 5.2% (inactive) in assay [1], -19.4% (inactive) in assay [3], 1.96% (inactive) in assay [7] and 24.8% (inactive) in assay [8]. Moreover, in assay [2], the inhibition of aggregation is -4.1% (inactive). The nuclei count stood at 104% in assay [2] and 102% in assay [3]. In addition, the fluorescence slope in assay [4] is -0.426 (inactive). In addition, the NADPH fluorescence slope in assay [5] is -2e-05 (inactive). The slope in assay [6] was 0.00642 (inactive).

Values taken from PubChem BioAssay.
